The values that follow come from PubChem BioAssay (NCI).

This is part of a sample that, as a whole, favours compounds with a hit. Of some 83,000 tested, about 20% had one in any assay.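 Treatment: one concentration, 48 hours, 96-well format. Scoring: percent growth, with anything below 10 considered active.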 Active and inactive are the calls of the source.

In the first experiment the test system is CCRF-CEM leukemia. The experiment is described as follows: NCI-60 one-dose screen, 48 h (100 = growth as untreated, 0 = no growth, -100 = all killed). As to conditions: 10 µM unless noted.
On to `CC(=O)C1=C(C)NC(NNc2ccccc2)=NC1c1ccc([N+](=O)[O-])cc1` (stereo not drawn), for which the growth is 89.7% (inactive). As for `COC(=O)c1ccc(NC2=C(Cl)C(=O)C(C)=C(C)C2=O)cc1`, the growth is 9.06% (active). Still for that read-out and setting: under `C=C(C=O)[C@@H]1CC[C@]2(C(=O)O)CC[C@]3(C)C(CC[C@@H]4[C@@](C)(CCC#N)[C@H](C(=C)C=O)CC[C@]43C)[C@@H]12` (stereo partly drawn) stands 2.89% (active); under `CCOC(=O)C1=C(C)NC(C)=C(C(=O)OC(C)C)C1c1cccc(C#N)c1` (stereo not drawn), 103% (inactive); under `CC1(C)CC[C@]23CC[C@]4(C)[C@H](CC[C@@H]5[C@@]6(C)CC[C@H](NCO)C(C)(C)[C@@H]6CC[C@]54C)[C@H]2[C@H]1OC3`, 36.5% (inactive). On the same count and under the same terms, under `COc1ccc(C(=NNS(=O)(=O)c2ccc(C)cc2)c2ccccc2)cc1OC` stands 102% (inactive); under `COc1cccc2c1C=CC1(O2)Oc2cccc(OC)c2C=C1C` (stereo not drawn), 10.1% (inactive). The same measure, in the same setting: the value for `Cc1csc(/N=C(N)/N=C(\N)c2cccnc2)n1` was 79.2% (inactive). As to `Cc1ccc(/C=N/Nc2nc(Nc3ccccc3)nc(Nc3ccc(S(N)(=O)=O)cc3)n2)cc1`, the growth was 42% (inactive). The same measure, in the same setting: under `CCCC[n+]1ccc(SCC(=O)n2ccc3ccccc32)c2ccccc21` stands 87.3% (inactive).

As for `O=[N+]([O-])c1ccc(NC(=S)NNC(=S)Nc2ccc(Br)cc2)cc1`, the growth was 89.1% (inactive).

With `CCOP(=O)(OCC)OC[C@]12CCC(C)(C)CC1C1=CC[C@@H]3[C@@]4(C)CCCNC(C)(C)[C@@H]4CC[C@@]3(C)[C@]1(C)CC2` (stereo partly drawn), the growth is 28.1% (inactive). As to `CNC(=O)Nc1ccc(Nc2cc(-c3ccc(-n4cccn4)cc3)[nH]n2)c(C)c1`, the growth was 93.1% (inactive). As for `O=C(CCCCCCNC(=O)c1csc(Br)n1)NO`, the growth was 16.1% (inactive).

With `NS(=O)(=O)c1ccc(Nc2nc(N/N=C/c3ccc4c(c3)OCO4)nc(Nc3ccccc3)n2)cc1`, the growth is 16.3% (inactive). The same measure, in the same setting: the value for `CCc1cc2c(cc1Cl)nc1c(=O)[nH]c(=O)nc-1n2CCOCC(C)C` was 77.6% (inactive).

As to `COc1cc(C(=O)c2cc(C(C)=O)c3cccc(C)n23)cc(OC)c1OC`, the growth was 44.1% (inactive). On the same count and under the same terms, the value for `Nc1ncc(-c2ccc3ncnc(NCc4ccccc4)c3c2)cn1` was 42.3% (inactive). Still for that read-out and setting: under `COc1ccc2c(c1)c(-c1nn3cc(-c4ccncc4)nc3s1)cn2C` stands 43.9% (inactive).

The next experiment deals with MOLT-4 leukemia. Described as above. As to conditions: 10 µM unless noted.
As for `C#C[C@]1(O)CC[C@H]2[C@@H]3CC=C4c5sc(N(C)c6ccccc6)nc5CC[C@]4(C)[C@H]3CC[C@@]21C`, the growth is 31.3% (inactive). As for `CC(=O)c1c([Si](C)(C)C)c2cc(C#N)ccn2c1C(=O)c1ccc(Br)cc1`, the growth is 85.3% (inactive).

With `O=C(CSc1nc2ccccc2c(=O)n1-c1ccc(Cl)c(Cl)c1)Nc1ccc(S(=O)(=O)Nc2ccc(Cl)nn2)cc1`, the growth is 97.2% (inactive). For `C#CCN(C)CCCOc1ccc(NCc2ccc(/C=C/C(=O)NO)cc2)cc1Cl`, the growth was 15.7% (inactive). With `O=C(NNc1nc2cc(F)cc(F)c2n2cccc12)c1cccnn1`, the growth was 7.32% (active). `COc1ccc(/C(=N\NC(N)=S)c2ccc(Cl)cc2)cc1OC`: the growth was 29.5% (inactive). On to `COc1ccc(-c2c(C(N)=O)c(N)n(Cc3nc4ccccc4[nH]3)c(=O)c2C#N)c(OC)c1`, for which the growth is 102% (inactive). Same read-out and setting: under `Cc1cc(Br)ccc1-n1cc(C#N)c(N)c1C(=O)c1ccc(Br)cc1` stands 108% (inactive); under `CN1CCN(Cc2ccc(NC(=O)c3cncc(C#Cc4cnc(N)nc4)c3)cc2C(F)(F)F)CC1`, 21.9% (inactive).

With `CCOC(=O)c1c(NC(=O)c2ccc(C(F)(F)F)cc2)sc2c3c(ccc12)OCN(C)C3`, the growth was -8.7% (active). As to `O=C1CSC(c2cn(-c3ccccc3)nc2-c2ccc(Cl)cc2)N1c1ccccc1` (stereo not drawn), the growth is 114% (inactive). For `COc1ccc(-c2c3c(cn2Cc2cccc(OC)c2)-c2oncc2CCC3)cc1`, the growth is 98.6% (inactive). The same measure, in the same setting: the value for `C#C[C@]1(O)CC[C@H]2[C@@H]3CC=C4c5sc(Nc6ccc(C)cn6)nc5CC[C@]4(C)[C@H]3CC[C@@]21C` was -42.3% (active); that for `CCCCCCOC(=O)c1cc(-c2ccc(F)cc2)nc2ccccc12` was 97.2% (inactive); that for `CN1CCN(c2ccc(Nc3nc(NCCNS(=O)(=O)c4ccccc4)c4sccc4n3)cc2)CC1` was 95.3% (inactive). Still for that read-out and setting: the value for `CN1CCN(Cc2ccc(NC(=O)c3cncc(C#Cc4cnc5ccc(O[C@@H]6CCOC6)nn45)c3)cc2C(F)(F)F)CC1` was -26% (active).

For `CC(C)(C)Nc1nc2c(OCCc3ccccc3)cccn2c1-c1ccc([N+](=O)[O-])cc1`, the growth was 18.1% (inactive). The same measure, in the same setting: the value for `N#Cc1c(-c2cccs2)cc(-c2cnccn2)nc1SCC(=O)N/N=C/c1ccc(Cl)cc1` was 102% (inactive). Consider `CN(C)CCCOc1ccc(C(=C(c2ccccc2)C2CCCC2)c2ccc(OCCCN(C)C)cc2)cc1`, for which the growth is -58% (active). In the case of `N#Cc1nc(-c2ccc(Cl)cc2)oc1N1CCC(S(=O)(=O)N2CCOCC2)CC1`, the growth was 104% (inactive).

`CC(=O)C1=C(C)NC(NNc2ccccc2)=NC1c1ccc([N+](=O)[O-])cc1` (stereo not drawn): the growth is 82.6% (inactive). Same read-out and setting: the value for `COC(=O)c1ccc(NC2=C(Cl)C(=O)C(C)=C(C)C2=O)cc1` was 9.07% (active); that for `C=C(C=O)[C@@H]1CC[C@]2(C(=O)O)CC[C@]3(C)C(CC[C@@H]4[C@@](C)(CCC#N)[C@H](C(=C)C=O)CC[C@]43C)[C@@H]12` (stereo partly drawn) was 5.55% (active). The same measure, in the same setting: under `CCOC(=O)C1=C(C)NC(C)=C(C(=O)OC(C)C)C1c1cccc(C#N)c1` (stereo not drawn) stands 88.8% (inactive). On the same count and under the same terms, under `CC1(C)CC[C@]23CC[C@]4(C)[C@H](CC[C@@H]5[C@@]6(C)CC[C@H](NCO)C(C)(C)[C@@H]6CC[C@]54C)[C@H]2[C@H]1OC3` stands 15% (inactive). As to `COc1ccc(C(=NNS(=O)(=O)c2ccc(C)cc2)c2ccccc2)cc1OC`, the growth was 98.3% (inactive). With `COc1cccc2c1C=CC1(O2)Oc2cccc(OC)c2C=C1C` (stereo not drawn), the growth was 11.7% (inactive). Still for that read-out and setting: the value for `Cc1csc(/N=C(N)/N=C(\N)c2cccnc2)n1` was 83% (inactive); that for `Cc1ccc(/C=N/Nc2nc(Nc3ccccc3)nc(Nc3ccc(S(N)(=O)=O)cc3)n2)cc1` was 40.4% (inactive). The same measure, in the same setting: under `CCCC[n+]1ccc(SCC(=O)n2ccc3ccccc32)c2ccccc21` stands 83.1% (inactive). Same read-out and setting: under `O=[N+]([O-])c1ccc(NC(=S)NNC(=S)Nc2ccc(Br)cc2)cc1` stands 74.9% (inactive); under `CCOP(=O)(OCC)OC[C@]12CCC(C)(C)CC1C1=CC[C@@H]3[C@@]4(C)CCCNC(C)(C)[C@@H]4CC[C@@]3(C)[C@]1(C)CC2` (stereo partly drawn), 2.26% (active); under `CNC(=O)Nc1ccc(Nc2cc(-c3ccc(-n4cccn4)cc3)[nH]n2)c(C)c1`, 91.1% (inactive).

Regarding `O=C(CCCCCCNC(=O)c1csc(Br)n1)NO`, the growth was 17.4% (inactive).

Take `NS(=O)(=O)c1ccc(Nc2nc(N/N=C/c3ccc4c(c3)OCO4)nc(Nc3ccccc3)n2)cc1`: the growth is 11.2% (inactive). Still for that read-out and setting: under `CCc1cc2c(cc1Cl)nc1c(=O)[nH]c(=O)nc-1n2CCOCC(C)C` stands 64.1% (inactive); under `COc1cc(C(=O)c2cc(C(C)=O)c3cccc(C)n23)cc(OC)c1OC`, 38.6% (inactive); under `Nc1ncc(-c2ccc3ncnc(NCc4ccccc4)c3c2)cn1`, 17.7% (inactive). Take `COc1ccc2c(c1)c(-c1nn3cc(-c4ccncc4)nc3s1)cn2C`: the growth was 47.2% (inactive).
